Source: PubChem BioAssay AID651820 (National Center for Advancing Translational Sciences (NCATS), 2012)
Several values for one entry are separate records, joined by “and”; a condition that tells them apart may be missing. Equal entries are not always repeated. Out of some 340,000 compounds screened, about 12,000 (3.5%) were called active. About 18% were inconclusive and are not listed. Calls follow the shape of the dose curve; as a rule, active = well fitted inhibition curve with a large enough effect; inconclusive = small, poorly fitted or top-dose-only effect, or another doubt; inactive = no such curve, though single readings can be large or run the other way. The full list was thinned out, with actives kept by preference. A structure can be active in one record and inactive in another.

Assay: qHTS Assay for Inhibitors of Hepatitis C Virus (HCV)
Conditions: Huh7.5.1 HCVcc-Cre infection, luciferase reporter, 44 h; series mostly up to 41.8 µM; activity change, negative = inhibition: at the top concentration
Procedure, shortened: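 Luciferase read-out (15 sec integration) after a 15 min room-temperature substrate step quantifies HCVcc-Cre infection. Cells, 1,000 per well, had compound added 4 h post-plating, then virus at ~0.5 moi, and were cultured 44 h.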
% is scaled to controls: 0 for no effect and ±100 for the full control effect; potency is read from the fitted curve at half-maximal effect.

Structure (SMILES) | activity change, negative = inhibition | Potency
CN(C)C(=O)CCc1ccc2c3c([nH]c2c1)[C@]1(C)[C@@H](C(=O)N2CCCCC2)C[C@H](CC(=O)NCCC2=CCCCC2)C(=O)N1CC3 | 7.48% (inactive) | –
CCC(C)c1ccc(NC(=O)COC(=O)C2CCCC2)cc1 (centres undefined) | 24.4% (inactive) | –
CC(C)(C)NS(=O)(=O)NC(=O)C1=C(N2CCCC2)COC1=O | 0.465% (inactive) | –
COc1ccc(CCNC(=O)C2CCCN(Cc3nc(-c4cccc(Cl)c4)oc3C)C2)cc1OC (centres undefined) | – | 10 µM (active)
COc1cccc(CNS(=O)(=O)c2ccc3c(c2)CC(C)N3C(C)=O)c1 (centres undefined) | -7.76% (inactive) | –
CCc1ccccc1NC1c2ccccc2C(=O)N1c1cccnc1 (centres undefined) | 11.1% (inactive) | –
COc1ccc(/C=C/C(=O)c2ccc(OC)cc2O)cc1 | 1.23% [at 8.37 µM] (inactive) | –
COc1cc(OC)cc(-c2c(C#Cc3ccsc3)c3cc(-c4ccc(OC)cc4F)ccc3n2C)c1 | 8.06% (inactive) | –
COC(=O)c1ccc(-c2c(-c3ccccc3)ncc3cc(OC)c(OC)cc23)cc1 | -3.02% (inactive) | –
O=C(O)C(CCc1ccccn1)c1ccccc1 (centres undefined) | 2.66% (inactive) | –
CC[C@]12c3[nH]c4ccc(OC)cc4c3CCN1C(=O)C(CC(=O)NCCN1CCOCC1)C[C@@H]2C(=O)N1CCN(C(=O)C2CC2)CC1 (some centres undefined) | -14.4% (inactive) | –
C[C@]12C=CC(=O)C=C1CC[C@@H]1[C@@H]2C(=O)C[C@@]2(C)[C@H]1CC[C@]2(O)C(=O)CO | – | inactive and 2.82 µM (active)
Clc1cccc(Cl)c1OCCOCCNCc1ccccc1 | -1.97% (inactive) | –
COc1cccc(CNc2nc(C(F)(F)F)nc3ccccc23)c1 | – | 5.62 µM (active)
O=C(CN1CCN(S(=O)(=O)c2ccc(Cl)s2)CC1)N1CCCCC1 | 3.28% (inactive) | –
CCN(CC)CCNC(=O)c1sc2ncn(CC(=O)Nc3ccc(C)c(Cl)c3)c(=O)c2c1C | – | 8.91 µM (active)
CCCn1c(=NC(C)=O)c(C(=O)OCC)cc2c(=O)n3ccccc3nc21 | -22.4% (inactive) | –
COC(=O)Cc1ccc(Oc2ncc(C(F)(F)F)cc2Cl)cc1 | -12.6% (inactive) | –
CCOc1ccc(C(O)Cn2c(=N)n(CCN3CCCCC3)c3ccccc32)cc1 (centres undefined) | – | 10 µM (active)
O=S(=O)(c1ccccc1)N1CCC(c2ccccc2)CC1 | 4.33% (inactive) | –
COc1cc(C=NNC(=O)c2cccnc2)ccc1OC(=O)c1ccccc1F | -1.01% (inactive) | –
COc1ccccc1-c1nn(Cc2ccccc2)cc1C(=O)N1CCN(c2ncccn2)CC1 | 0.899% (inactive) | –

Structure (SMILES) | activity change, negative = inhibition | Potency
CC(C)OCCCNc1ncnc2c1[nH]c1ccc(F)cc12 | – | 12.6 µM (active)
Cc1cccc(NC(=O)c2ccc3c(=O)n(CC4CCCO4)c(=S)[nH]c3c2)c1 (centres undefined) | – | 11.2 µM (active)
C[C@@H]1CN([C@@H](C)CO)C(=O)c2cccc(NS(=O)(=O)c3ccc(F)cc3)c2O[C@H]1CN(C)C(=O)NC1CCCCC1 | -10.1% (inactive) | –
O=C(c1cc(COc2ccc(F)c(F)c2)on1)N1CCOCC1 | 0.0465% (inactive) | –
Cc1cc(OCc2cc(C(=O)NCc3cc(C(C)C)no3)no2)cc(C)c1Cl | 5.78% (inactive) | –
Cc1cnc(NC(=O)CSc2c(Cl)cccc2Cl)s1 | 6.41% (inactive) | –
COC(=O)c1ccc(SCc2ccccc2)nc1 | 4.39% (inactive) | –
CCOC(=O)C1=C(C)NC(=O)NC1c1ccccc1 (centres undefined) | 6.14% (inactive) | –
Cc1nc(Nc2ccccc2C)c2cnn(C)c2n1 | 8.38% (inactive) | –
O=[N+]([O-])c1ccc(N2CCOCC2)cc1 | 9.72% (inactive) | –
CC(=O)c1c(OCC(=O)N(C)C2CCCCC2)ccc2c(C)cc(=O)oc12 | -5.03% (inactive) | –
O=C(/C=C/c1ccc(OCc2c(F)cccc2Cl)cc1)N1CCOCC1 | 4.94% (inactive) | –
CCN(CC)S(=O)(=O)c1ccc(N(C)Cc2cccc(OC)c2OC)nc1 | – | 3.98 µM (active)
O=[N+]([O-])c1cc(C(F)(F)F)ccc1NCCc1ccncc1 | -0.741% (inactive) | –
CCCN(CC1CC1)C(=S)NC(=O)c1ccccc1Br | 11.2% (inactive) | –
COc1ccc(OC)c(C(c2nnnn2C(C)(C)C)N2CCc3ccccc3C2)c1 (centres undefined) | – | 7.94 µM (active)
Cc1ccc(C(=O)Nc2nnc(-c3cccs3)s2)cc1C | 9.59% (inactive) | –
Cc1cc(C)n(-c2nc(C(F)(F)F)nc3ccccc23)n1 | -1.56% (inactive) | –
CN=C(Nc1cccc(S(=O)(=O)N2CCOCC2)c1)c1ccccc1 | -0.947% (inactive) | –
O=c1ccc2c(-c3ccccc3S(=O)(=O)O)c3ccc(O)c(O)c3oc-2c1O | -10.9% (inactive) | –
CCc1ccc(-c2nn(-c3ccccc3)cc2CSC(=N)N)cc1 | – | 10 µM (active)
O=C1c2ccccc2[C@@H]2C[C@@H](O)[C@H](Nc3ccccc3Cl)CCN12 | -5.58% (inactive) | –

Structure (SMILES) | activity change, negative = inhibition | Potency
COc1cccc(NC(=O)CN(C)C(=O)c2cc(C3CC3)nn2-c2ccccc2)c1 | -21.5% (inactive) | –
CCN(C(=O)CSc1nnc(-c2ccc(OC(F)F)cc2)n1N)C1CCS(=O)(=O)C1 (centres undefined) | 24.5% (inactive) | –
CCc1nc2ccccc2c(C(=O)NCc2ccc(OC)cc2)c1C | -0.211% (inactive) | –
CC(C)(C)NCCCOc1ccc(Cl)cc1C(C)(C)C | – | 5.01 µM (active)
C[C@]12CCC(=O)C=C1C=CC1C2CC[C@@]2(C)C1CC[C@@]21CCC(=O)O1 (some centres undefined) | -13.4% (inactive) | –
COc1cc(/C=N/O)cc(Br)c1OS(=O)(=O)c1ccc(C)cc1 | -28.6% (inactive) | –
Cc1ccc(-c2nn(-c3ccccc3)cc2C(=O)NCCCN2CCCC2=O)cc1 | 1.07% (inactive) | –
CCOc1ccc(C(=O)Nc2ccc(S(=O)(=O)Nc3cc(C)on3)cc2)cc1 | – | 1.12 µM (active)
Cc1cc(C)c(S(=O)(=O)NCC(c2ccc3c(c2)OCO3)N2CCOCC2)c(C)c1 (centres undefined) | 13.2% (inactive) | –
CCN1C[C@@H]2[C@@H]3C(=O)N(C)C(=O)[C@@H]3[C@](C)(C1=O)N2C(=O)c1ccccc1 | 9.82% (inactive) | –
CCCCn1c(SCc2ncc(-c3ccccc3)o2)nc2cc(S(N)(=O)=O)ccc21 | – | 6.31 µM (active)
CC(CCN1CCN=C1N(C)C)c1ccccc1 (centres undefined) | -8.02% (inactive) | –
COc1ccc(CCNC(=O)COC(=O)c2ncc(Cl)c(Cl)c2Cl)cc1OC | 5.04% (inactive) | –
Cc1ncoc1C(=O)NCCC(c1ccccc1)c1ccccc1 | -13.5% (inactive) | –
O=C(C(c1ccccc1)c1ccccc1)N1CCN(CC(O)COc2ccccc2)CC1 (centres undefined) | -27.7% (inactive) | –
CCc1cccc(CC)c1NC(=S)Nc1ccc2cn[nH]c2c1 | -0.0519% (inactive) | –
O=c1c2ccccc2ncn1CCc1ccncc1 | -0.693% (inactive) | –
COc1cccc(/C(C)=N/Nc2ncc(Cl)cc2Cl)c1 | -0.35% (inactive) | –
O=C1NCCn2nc3ccccc3c21 | -0.139% (inactive) | –
c1ccc(CSCCc2ccncc2)cc1 | -1.66% (inactive) | –
